Calls of active or inactive are those of the source. The calls were made as follows: active = hit-call score of the fitted dose curve at least 0.9, where 1 is the maximum; inactive = score below 0.9.

3 compounds from PubChem BioAssay (EPA / NIEHS) can be followed below.

Conditions in all cases: mRNA level, 48 h; actives raise or lower the signal
Read-out in experiment [1]: Interleukin 6 (IL6), IL6 (gene 3569)
The experiment is described as follows: LTEA_HepaRG_IL6: Life Technologies and Expression Analysis (LTEA) Assay for Interleukin 6 (IL6) using HepaRG (AID 2283509). A digest of the protocol:
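Differentiated human HepaRG cells, plated 48 h then switched to serum-free induction medium, were exposed in duplicate for 48 h to eight half-log concentrations up to 100 uM in 0.5% DMSO. IL6 mRNA measured by qRT-PCR, normalized to ACTB/GAPDH/POLR2A.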

Read-out in experiment [2]: Interleukin 6 Receptor (IL6R), IL6R (gene 3570)
Put plainly: LTEA_HepaRG_IL6R: Life Technologies and Expression Analysis (LTEA) Assay for Interleukin 6 Receptor (IL6R) using HepaRG (AID 2283510). In outline:
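Readout is IL6R transcript level by TaqMan qRT-PCR, normalized to three housekeeping genes and fitted bidirectionally against 0.5% DMSO controls. Human HepaRG cells received chemicals for 48 h in serum-free induction medium, highest concentration 100 uM.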

Read-out in experiment [3]: Potassium channel subfamily K member 1 (KCNK1), KCNK1 (gene 3775)
Put plainly: LTEA_HepaRG_KCNK1: Life Technologies and Expression Analysis (LTEA) Assay for Potassium channel subfamily K member 1 (KCNK1) using HepaRG (AID 2283511). In outline:
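Differentiated human HepaRG cells in serum-free induction medium were exposed in duplicate for 48 h to 8 half-log concentrations up to 100 uM in 0.5% DMSO. KCNK1 mRNA was measured by TaqMan qRT-PCR, normalized to ACTB, GAPDH and POLR2A, and fitted bidirectionally versus DMSO.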

Read-out in experiment [4]: Keratin 19 (KRT19), KRT19 (gene 3880)
Put plainly: LTEA_HepaRG_KRT19: Life Technologies and Expression Analysis (LTEA) Assay for Keratin 19 (KRT19) using HepaRG (AID 2283512). A digest of the protocol: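 Gene-expression endpoint in the human liver line HepaRG after 48 h exposure to up to 100 uM test chemical with 0.5% DMSO vehicle; KRT19 mRNA by qRT-PCR, analyzed bidirectionally versus DMSO.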

Read-out in experiment [5]: JUN Transcription Factor, JUN (gene 3725)
Put plainly: LTEA_HepaRG_JUN: Life Technologies and Expression Analysis (LTEA) Assay for JUN Transcription Factor using HepaRG (AID 2283513). In outline:
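Cells plated 48 h, medium switched to serum-free induction medium, then dosed 48 h (100 uM top, half-log dilutions, 0.5% DMSO). RNA isolated; JUN measured by qRT-PCR against three housekeeping genes; gain or loss fitted relative to DMSO.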

Read-out in experiment [6]: Lipase C (LIPC), LIPC (gene 3990)
Put plainly: LTEA_HepaRG_LIPC: Life Technologies and Expression Analysis (LTEA) Assay for Lipase C (LIPC) using HepaRG (AID 2283514). A digest of the protocol: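 Differentiated human HepaRG cells in serum-free induction medium were exposed in duplicate for 48 h to eight concentrations (top 100 uM, half-log steps, 0.5% DMSO). LIPC mRNA was quantified by TaqMan qRT-PCR, normalized to ACTB, GAPDH and POLR2A, with bidirectional fitting versus DMSO.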

Read-out in experiment [7]: Lipoprotein lipase (LPL), LPL (gene 4023)
Put plainly: LTEA_HepaRG_LPL: Life Technologies and Expression Analysis (LTEA) Assay for Lipoprotein lipase (LPL) using HepaRG (AID 2283515). A digest of the protocol:
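Differentiated human HepaRG cells in serum-free induction medium were exposed in duplicate for 48 h to eight half-log concentrations (top 100 uM) in 0.5% DMSO. LPL mRNA was quantified by TaqMan qRT-PCR, normalized to ACTB, GAPDH and POLR2A.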

Read-out in experiment [8]: MicroRNA 122 (MIR122), gene 406906
Put plainly: LTEA_HepaRG_MIR122: Life Technologies and Expression Analysis (LTEA) Assay for MicroRNA 122 (MIR122) using HepaRG (AID 2283516). Also: the transcript read is the microRNA miR-122. In outline: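 HepaRG plated 48 h, switched to serum-free induction medium, then treated in duplicate for 48 h (100 uM top, half-log steps, 0.5% DMSO vehicle). RNA isolated, qRT-PCR performed, concentration-response fitted both directions relative to DMSO.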

Read-out in experiment [9]: matrix metalloproteinase-10 (MMP10), MMP10 (gene 4319)
The experiment is described as follows: LTEA_HepaRG_MMP10: Life Technologies and Expression Analysis (LTEA) Assay for matrix metalloproteinase-10 (MMP10) using HepaRG (AID 2283517). In outline:
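HepaRG, collagen I, ~100,000 cells/well; serum-free induction medium; 48 h exposure, duplicate, 8-pt half-log to 100 uM, 0.5% DMSO. Readout: TaqMan qRT-PCR, normalized to ACTB/GAPDH/POLR2A; bidirectional fit vs DMSO.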

Read-out in another experiment: MYC, MYC (gene 4609)
The experiment is described as follows: LTEA_HepaRG_MYC: Life Technologies and Expression Analysis (LTEA) Assay for MYC using HepaRG (AID 2283518). In outline:
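Cells are thawed, plated and cultured 48 h, then treated for 48 h with test chemicals (eight half-log concentrations from 100 uM, 0.5% DMSO vehicle). RNA is isolated and MYC expression quantified by qRT-PCR against three housekeeping genes.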

Read-out in experiment [10]: matrix metalloproteinase-3 (MMP3), MMP3 (gene 4314)
The experiment is described as follows: LTEA_HepaRG_MMP3: Life Technologies and Expression Analysis (LTEA) Assay for matrix metalloproteinase-3 (MMP3) using HepaRG (AID 2283519). A digest of the protocol:
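Differentiated human HepaRG cells, plated 48 h on collagen I, were exposed in duplicate for 48 h in serum-free induction medium to eight half-log concentrations up to 100 uM in 0.5% DMSO. MMP3 mRNA was quantified by TaqMan qRT-PCR, normalised to ACTB, GAPDH and POLR2A.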

Read-out in experiment [11]: Paternally Expressed 10 (PEG10), PEG10 (gene 23089)
The experiment is described as follows: LTEA_HepaRG_PEG10: Life Technologies and Expression Analysis (LTEA) Assay for Paternally Expressed 10 (PEG10) using HepaRG (AID 2283520). In outline: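 HepaRG, 48 h post-plating → serum-free induction medium → 48 h chemical exposure (duplicate, 8-pt, max 100 uM, half-log, 0.5% DMSO) → lysis in RLT → TaqMan qRT-PCR for PEG10, ACTB/GAPDH/POLR2A normalisation.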

Read-out in experiment [12]: Nuclear factor NF-kappa-B p105 subunit (Homo sapiens) (UniProt P19838)
The experiment is described as follows: LTEA_HepaRG_NFKB1: Life Technologies and Expression Analysis (LTEA) Assay for Nuclear Factor Kappa B Subunit 1 (NFKB1) using HepaRG (AID 2283521).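 Also: TaqMan qRT-PCR transcript normalised to ACTB GAPDH and POLR2A housekeeping genes.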 A digest of the protocol: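 Human HepaRG cells receive eight half-log concentrations, highest 100 uM, for 48 h. NFKB1 expression is then quantified by qRT-PCR and analysed for up- or down-regulation relative to 0.5% DMSO vehicle.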

Read-out in experiment [13]: Protein phosphatase 2A (PPP2R4), PTPA (gene 5524)
The experiment is described as follows: LTEA_HepaRG_PPP2R4: Life Technologies and Expression Analysis (LTEA) Assay for Protein phosphatase 2A (PPP2R4) using HepaRG (AID 2283522). In outline:
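Readout is PPP2R4 transcript level by microfluidic qRT-PCR after 48 h chemical treatment of human HepaRG liver cells. Concentrations spanned 100 uM downward in half-log steps; gain or loss of signal was fitted relative to DMSO.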

Read-out in experiment [14]: Phosphatase and tensin (PTEN), PTEN (gene 5728)
The experiment is described as follows: LTEA_HepaRG_PTEN: Life Technologies and Expression Analysis (LTEA) Assay for Phosphatase and tensin (PTEN) using HepaRG (AID 2283523). A digest of the protocol:
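Differentiated human HepaRG cells, plated 48 h then switched to serum-free induction medium, were exposed in duplicate for 48 h to eight half-log concentrations up to 100 uM in 0.5% DMSO. PTEN mRNA measured by TaqMan qRT-PCR, normalized to ACTB/GAPDH/POLR2A, bidirectional fit versus DMSO.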

Read-out in experiment [15]: solute carrier (SLC22A1), SLC22A1 (gene 6580)
Put plainly: LTEA_HepaRG_SLC22A1: Life Technologies and Expression Analysis (LTEA) Assay for solute carrier (SLC22A1) using HepaRG (AID 2283524). In outline: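 Human HepaRG cells were plated 48 h, switched to serum-free induction medium, then exposed in duplicate for 48 h to 8-point half-log series from 100 uM in 0.5% DMSO. SLC22A1 mRNA measured by qRT-PCR, normalized to ACTB/GAPDH/POLR2A, fitted bidirectionally versus DMSO.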

Read-out in experiment [16]: Pyruvate Dehydrogenase Kinase 4 (PDK4), PDK4 (gene 5166)
Put plainly: LTEA_HepaRG_PDK4: Life Technologies and Expression Analysis (LTEA) Assay for Pyruvate Dehydrogenase Kinase 4 (PDK4) using HepaRG (AID 2283525). A digest of the protocol: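 Differentiated human HepaRG cells, pre-cultured 48 h, were exposed in duplicate for 48 h in serum-free induction medium to eight half-log concentrations up to 100 uM in 0.5% DMSO. PDK4 mRNA was quantified by qRT-PCR, normalized to ACTB, GAPDH and POLR2A, bidirectional fitting versus DMSO.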

Read-out in experiment [17]: NAD(P)H dehydrogenase [quinone] 1 (NQO1), NQO1 (gene 1728)
Put plainly: LTEA_HepaRG_NQO1: Life Technologies and Expression Analysis (LTEA) Assay for NAD(P)H dehydrogenase [quinone] 1 (NQO1) using HepaRG (AID 2283526). A digest of the protocol: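 HepaRG, 48 h post-plating → serum-free induction medium → test chemical 48 h (duplicate, 100 uM top, half-log x8, 0.5% DMSO) → RNA isolation → qRT-PCR, ACTB/GAPDH/POLR2A normalization; bidirectional curve fit vs DMSO baseline.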

Read-out in experiment [18]: Nuclear factor erythroid 2-related factor 2 (Homo sapiens) (UniProt Q16236)
Put plainly: LTEA_HepaRG_NFE2L2: Life Technologies and Expression Analysis (LTEA) Assay for Nuclear factor erythroid 2-related factor 2 (NFE2L2) Transcription Factor using HepaRG (AID 2283527).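 Also: TaqMan qRT-PCR transcript level normalised to ACTB GAPDH and POLR2A housekeeping genes.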 A digest of the protocol:
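Differentiated human HepaRG cells in serum-free induction medium were exposed for 48 h to eight concentrations (top 100 uM, half-log dilutions, 0.5% DMSO), in duplicate. NFE2L2 mRNA was quantified by TaqMan qRT-PCR, normalized to ACTB, GAPDH and POLR2A, with bidirectional fitting versus DMSO.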

Read-out in experiment [19]: succinate dehydrogenase complex iron sulfur subunit B (SDHB), SDHB (gene 6390)
The experiment is described as follows: LTEA_HepaRG_SDHB: Life Technologies and Expression Analysis (LTEA) Assay for succinate dehydrogenase complex iron sulfur subunit B (SDHB) using HepaRG (AID 2283528). A digest of the protocol:
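A human HepaRG culture in serum-free induction medium received test chemicals for 48 h over an eight-point range capped at 100 uM. SDHB expression change was quantified by qRT-PCR.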

Chain of Nuclear factor erythroid 2-related factor 2 (Homo sapiens) (Q16236 whole entry, looked up): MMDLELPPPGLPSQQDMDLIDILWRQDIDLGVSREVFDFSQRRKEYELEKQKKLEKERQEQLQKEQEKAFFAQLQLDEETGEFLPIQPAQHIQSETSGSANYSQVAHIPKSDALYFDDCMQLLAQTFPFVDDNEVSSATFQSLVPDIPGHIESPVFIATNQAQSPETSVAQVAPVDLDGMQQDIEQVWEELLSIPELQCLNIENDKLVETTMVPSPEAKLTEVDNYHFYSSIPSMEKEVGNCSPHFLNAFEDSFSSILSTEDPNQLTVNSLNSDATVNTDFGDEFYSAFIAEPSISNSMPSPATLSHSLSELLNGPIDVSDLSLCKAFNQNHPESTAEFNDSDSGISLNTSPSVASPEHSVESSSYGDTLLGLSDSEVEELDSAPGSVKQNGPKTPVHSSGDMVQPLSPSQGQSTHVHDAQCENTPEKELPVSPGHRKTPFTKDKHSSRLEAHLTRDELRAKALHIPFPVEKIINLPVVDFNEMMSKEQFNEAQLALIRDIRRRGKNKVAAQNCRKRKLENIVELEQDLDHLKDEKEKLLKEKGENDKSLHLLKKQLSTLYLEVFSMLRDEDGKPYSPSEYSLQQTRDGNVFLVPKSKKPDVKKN
Chain of Nuclear factor NF-kappa-B p105 subunit (Homo sapiens) (P19838 whole entry, looked up): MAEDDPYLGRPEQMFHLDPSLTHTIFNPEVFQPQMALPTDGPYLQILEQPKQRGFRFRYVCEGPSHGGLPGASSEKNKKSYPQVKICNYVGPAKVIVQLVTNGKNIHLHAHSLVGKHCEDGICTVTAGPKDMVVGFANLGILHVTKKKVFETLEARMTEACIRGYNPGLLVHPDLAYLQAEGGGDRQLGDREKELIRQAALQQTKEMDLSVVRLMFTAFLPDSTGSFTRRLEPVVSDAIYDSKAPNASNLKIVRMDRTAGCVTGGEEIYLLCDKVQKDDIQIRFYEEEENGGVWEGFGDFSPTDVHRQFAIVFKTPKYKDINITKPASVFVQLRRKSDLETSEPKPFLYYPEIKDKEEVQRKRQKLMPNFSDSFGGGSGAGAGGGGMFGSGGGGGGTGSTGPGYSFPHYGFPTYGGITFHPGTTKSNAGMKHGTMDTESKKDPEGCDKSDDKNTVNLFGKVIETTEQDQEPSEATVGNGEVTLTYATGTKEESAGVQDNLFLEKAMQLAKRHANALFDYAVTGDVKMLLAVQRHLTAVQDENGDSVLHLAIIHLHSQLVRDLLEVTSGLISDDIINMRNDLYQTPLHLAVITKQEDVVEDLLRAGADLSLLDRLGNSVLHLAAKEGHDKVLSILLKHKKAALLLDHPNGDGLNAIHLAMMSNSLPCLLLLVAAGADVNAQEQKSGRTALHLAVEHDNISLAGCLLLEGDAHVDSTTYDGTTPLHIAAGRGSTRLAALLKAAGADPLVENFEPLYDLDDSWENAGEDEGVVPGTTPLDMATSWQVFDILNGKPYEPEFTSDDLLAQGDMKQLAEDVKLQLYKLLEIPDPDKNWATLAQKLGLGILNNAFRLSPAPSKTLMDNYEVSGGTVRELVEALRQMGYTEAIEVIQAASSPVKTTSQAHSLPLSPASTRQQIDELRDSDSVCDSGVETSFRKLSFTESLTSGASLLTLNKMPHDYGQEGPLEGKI

By AC50 is commonly meant the midpoint of the concentration-response curve, whichever way the signal moves. In the case of `C=C(C)C(=O)OCCC(F)(F)C(F)(F)C(F)(F)C(F)(F)C(F)(F)C(F)(F)F`, the compound was called inactive in experiment [1], in experiment [2], in experiment [3], in experiment [4], in [5] and in experiment [6]. Further, the outcome in experiment [7] is “inactive”; in experiment [8], “inactive”; in [9] it was “inactive”; in the experiment with MYC, MYC (gene 4609) it was “inactive”; in experiment [10], “inactive”; in experiment [11], “inactive”. Besides, the result in experiment [12], in experiment [13], in [14], in experiment [15], in experiment [17] and in experiment [18] was inactive. The result in experiment [19] was inactive. In addition, in [16], the AC50 was 14 µM (active).

In the case of `CCCCCCCCCCCCN1CCCC1=O`, the compound was called inactive in [1], in experiment [2], in experiment [3], in [4], in experiment [5] and in experiment [6]. Also, the outcome in [7] was “inactive”; in experiment [8], “inactive”; in [9], “inactive”; with MYC, MYC (gene 4609), “inactive”; in experiment [10] it was “inactive”; in [11], “inactive”. Further, the call in experiment [12], in [13], in experiment [14], in [15], in [16] and in experiment [17] was inactive. Besides, the outcome in experiment [18] and in experiment [19] was inactive.

Take `CCCCOCCO`: the call in experiment [1], in experiment [2], in experiment [3], in experiment [4], in [5] and in [6] was inactive. Besides, the outcome in [7] was “inactive”; in experiment [8], “inactive”; in [9], “inactive”; in the experiment with MYC, MYC (gene 4609) it was “inactive”; in [10], “inactive”; in experiment [11] it was “inactive”. For the same compound, the compound was called inactive in experiment [12], in experiment [13], in experiment [14], in [15], in [16] and in experiment [17]. The compound was called inactive in experiment [18] and in experiment [19].
